# Test results as given in PubChem BioAssay (NCI).
# Compounds without any hit were thinned out: in the full panel of roughly 83,000, 20% have a hit.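 Assay: single dose, 48 h. Readout: percent growth (0 = no net growth; negative = cell death). Active: <10.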 The source made the active and inactive calls.
# System: HL-60(TB) leukemia
# Experiment: NCI-60 one-dose screen, 48 h (100 = growth as untreated, 0 = no growth, -100 = all killed)
# Conditions: 10 µM unless noted
row,SMILES,growth
1,Clc1ccc2c(NCCCn3ccnc3)c3oc4ccc(Cl)cc4c3nc2c1,78.6% (inactive)
2,CS(=O)(=O)c1ccc(/C(=N/N=C(N)N)c2ccc(Cl)cc2)cc1,80% (inactive)
3,CN1C(=O)N(C)C2C1NN=c1s/c(=C\c3ccccn3)c(=O)n12 (centres undefined),101% (inactive)
4,CC(=O)Oc1ccc(CCN2C(=O)CSC2=S)cc1,57% (inactive)
5,O=C(/C=C/c1cccc(C(F)(F)F)c1)Nc1cccc(C(F)(F)F)c1,38.3% (inactive)
6,CCCCCc1ccc(S(=O)(=O)Nc2cccc(-c3csc(NC(=O)CN4CCN(C)CC4)n3)c2)cc1,35.8% (inactive)
7,C=CCn1c(-c2nc3ccc(C(=C(C#N)C#N)c4ccccc4)cc3[nH]2)cc2cc(Br)ccc21,59.2% (inactive)
8,COC(=O)c1[nH]nc2c1C1(C(=O)N(C)c3ccccc31)C(C#N)=C(N)O2 (centres undefined),107% (inactive)
9,Cc1csc(/N=C(N)/N=C(\N)c2cccs2)n1,111% (inactive)
10,O=C(Cn1cc(-c2ccccc2)nn1)Nc1nc(-c2ccc(Cl)cc2)cs1,89.7% (inactive)
11,CN1CCN(Cc2ccc(NC(=O)c3cncc(C#Cc4cnc(N)nc4)c3)cc2C(F)(F)F)CC1,19.4% (inactive)
12,Nc1nc(-c2cccc([N+](=O)[O-])c2)c(N=Nc2ccccc2Cl)s1,93.7% (inactive)
13,CC(O)C(NC(=O)C1CCCN1C(=O)CNC(=O)C1CC(=O)NCC(=O)NC(Cc2c[nH]c3ccccc23)C(=O)NC(Cc2ccc(O)cc2)C(=O)NCC(=O)NC(CO)C(=O)NC(CCC(N)=O)C(=O)NC(Cc2c[nH]c3ccccc23)C(=O)N1)C(=O)NCC(=O)NC(CCC(N)=O)C(=O)NC(CCCNC(=N)N)C(=O)NC(CC(=O)O)C(=O)O (centres undefined),99.7% (inactive)
14,O=S(=O)(Nc1cc(Cl)c(F)c(Cl)c1)c1ccc(-c2cnc(C3CC3)o2)cc1,14.1% (inactive)
15,C#CCOC(=O)[C@@H]1CCCN1CC#C,85.3% (inactive)
16,Nc1cc(F)ccc1NC(=O)c1ccc(NC(=O)C/C=C/c2cccnc2)cc1,13.4% (inactive)
17,CCN(CC)c1ccc(/C=N/NC(=O)c2ccc(NS(C)(=O)=O)cc2)cc1,3.16% (active)

row,SMILES,growth
1,O=C(CCCCCCNC(=O)C(O)(O)C(F)(F)F)Nc1ncc(-c2ccc(Br)cc2)s1,6.28% (active)
2,C#C[C@]1(O)CC[C@H]2[C@@H]3CC=C4c5sc(Nc6ccc(C)cn6)nc5CC[C@]4(C)[C@H]3CC[C@@]21C,-43.3% (active)
3,CC(=O)c1ccc(Nc2nc(SC(C)C)nc(-c3ccccc3)c2C#N)cc1,83.8% (inactive)
4,CCCn1cnc2c(c1=N)C(c1ccc(Cl)cc1)c1sc3c(CC)cccc3c1O2 (centres undefined),0.217% (active)
5,Cn1cc(-c2cc(N)n3nc(-c4cn(C)c5ccc(Br)cc45)cc3n2)c2cc(Br)ccc21,26.7% (inactive)
6,N#Cc1cccc(CN2CCC3=C(C2)C(=O)N(Cc2ccc(Cl)cc2)C2=NCCN23)c1,16.2% (inactive)
7,COc1ccc(/C=N\NC(=O)c2cnn(CC(O)c3ccccc3)c2N)cc1OCc1ccc(Cl)cc1 (centres undefined),99.7% (inactive)
8,CCN(CC)c1ccc2c(c1)Oc1nc(N)c(C#N)c(N)c1C2Sc1ccc(C)cc1 (centres undefined),-24.4% (active)
9,O=C(CCC(=O)N1CCOCC1)OCCCCCCSc1ccc([N+](=O)[O-])c2nonc12,-45.4% (active)
10,CC1(C)CC[C@]2(C(=O)N3CCOCC3)CC[C@]3(C)C(=CC[C@@H]4[C@@]5(C)C/C(=C/c6ccccn6)C(=O)C(C)(C)[C@@H]5CC[C@]43C)[C@@H]2C1,6.91% (active)
11,CNC(=O)c1cc(N2CCc3cc(NC(=O)Nc4ccc(N5CCOCC5)c(C(F)(F)F)c4)ccc32)ccn1,13% (inactive)
12,C/C(=N/NC(N)=S)c1ccc(Nc2nc(SCC(C)C)nc(-c3ccc(F)cc3)c2C#N)cc1,73.9% (inactive)
13,CC(C)=CCc1c(O)c(CC=C(C)C)c2c(c1O)C(=O)C1=C[C@@H]3C[C@H]4C(C)(C)O[C@@](C/C=C(\C)C(=O)O)(C3=O)[C@@]14O2,-14.1% (active)
14,COc1ccc(Cc2nn(CC(=O)N/N=C/c3ccc(Cl)cc3)c(=O)c3c(C)noc23)cc1,101% (inactive)
15,CCO/C=N/C1=C(C#N)C(c2ccc(OC)cc2)c2sc3c(C)cccc3c2O1 (centres undefined),-18.5% (active)
16,CCc1cc2c(cc1Cl)nc1c(=O)[nH]c(=O)nc-1n2CCOCC(C)C,51.2% (inactive)
17,O=C(CN1C(=O)/C(=C/c2ccccc2)SC1=S)N1CCOCC1,89.1% (inactive)
